Pf Dd2 growth: blocks growth of Plasmodium falciparum Dd2 parasites; P. falciparum Dd2 growth, SYBR Green, 72 h; stronger effect = lower value; 94,000 compounds, 2.3% hits; AID 1159554; activity change, % at 10 µM; in the data active = activity change below about -80%
C diff growth: inhibitors of Clostridium difficile growth; Clostridium difficile clinical isolate growth, OD600, 24 h; stronger effect = lower value; growth activity, negative = inhibition, % at 16 µg/mL (by protocol); 86,000 compounds, 0.25% hits; AID 1259249;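 active = mean growth activity at or below -80% and every replicate also at or below -80%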;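 note: 0% = DMSO wells and -100% = levofloxacin 16 µg/mL wells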
* hit, by the source's call; . = not tested or not shown. A selection: hits, their analogues and other compounds. The true share with any hit is near 2.3%.

SMILES | Pf Dd2 growth | C diff growth
CCCC(=O)N1CC2(C1)CN(Cc1nccs1)[C@H](CO)c1[nH]c3cc(OC)ccc3c12 | -59 | -3
Cc1cccc(-c2ccc(C3[C@@H]4CN(C(=O)Nc5ccccc5)C[C@H]3N4)cc2)c1 (stereo partly specified) | -15 | 55
COc1ccccc1-c1ccc2c(c1)O[C@H](CN(C)S(=O)(=O)c1ccc(C)cc1)[C@H](C)CN([C@H](C)CO)S2(=O)=O | -39 | 19
C[C@H]1CN([C@@H](C)CO)C(=O)c2cc(NS(=O)(=O)c3ccc(Cl)cc3)ccc2O[C@H]1CN(C)Cc1ccc(C(F)(F)F)cc1 | -29 | 27
C[C@H]1CCCCO[C@H](CN(C)S(=O)(=O)c2ccc(F)cc2)[C@@H](C)CN([C@@H](C)CO)C(=O)c2cc(NC(=O)Cc3ccccc3)ccc2O1 | -89* | .
COc1ccccc1-c1ccc2c(c1)O[C@@H](CN(C)S(=O)(=O)c1ccccc1)[C@H](C)CN([C@H](C)CO)S2(=O)=O | -82* | 7
CCCNC(=O)N1CC2(CCN(Cc3cccc(OC)c3)CC2)c2c(n(C)c3cc(OC)ccc23)[C@@H]1CO | -89* | -3
Cc1ccc(S(=O)(=O)N(C)C[C@@H]2OCCCC[C@@H](C)Oc3ccc(NC(=O)Nc4ccc5c(c4)OCO5)cc3C(=O)N([C@H](C)CO)C[C@@H]2C)cc1 | -82* | .
C[C@@H]1CCCCO[C@H](CN(C)CC2CCCCC2)[C@H](C)CN([C@@H](C)CO)C(=O)c2cc(NC(=O)Nc3ccc(C(F)(F)F)cc3)ccc2O1 | -87* | -103*
C[C@@H]1CN([C@H](C)CO)C(=O)Cc2cc(NS(=O)(=O)c3cccs3)ccc2O[C@@H]1CN(C)C(=O)Nc1ccccc1 | 7 | -7
CCCNC(=O)N1CC2(CN(C(=O)CN(C)C)C2)c2c(n(C)c3cc(OC)ccc23)[C@H]1CO | 33 | 3
C[C@@H]1CN([C@@H](C)CO)C(=O)c2cccc(NS(=O)(=O)c3ccccc3)c2O[C@@H]1CN(C)Cc1ccc(Oc2ccccc2)cc1 | -63 | 44
C[C@@H]1CN([C@@H](C)CO)C(=O)c2cc(NC(=O)C3CCCCC3)ccc2O[C@@H](C)CCCCO[C@@H]1CN(C)S(=O)(=O)c1ccccc1 | -51 | -2
C[C@H](CO)N1C[C@H](C)[C@H](CN(C)Cc2ccc(C(=O)Nc3ccccc3N)cc2)Oc2ccc(NC(=O)Nc3ccc4c(c3)OCO4)cc2C1=O | -69 | -2
O=C(C[C@@H]1CC[C@@H]2[C@H](COC[C@H](O)CN2C(=O)Nc2ccc(C(F)(F)F)cc2)O1)NC1Cc2ccccc2C1 | 2 | 22
COc1ccc2c3c(n(C)c2c1)[C@H](CO)NCC31CCN(Cc2cc(-c3ccccc3)on2)CC1 | -91* | -7
CC(C)C#Cc1ccc2c(c1)O[C@@H](CN(C)C(=O)C1CCCCC1)[C@H](C)CN([C@@H](C)CO)S2(=O)=O | -82* | 12
CNC[C@H]1Oc2ccc(NC(=O)Nc3ccc(F)cc3)cc2CC(=O)N([C@H](C)CO)C[C@H]1C | 8 | 1
CCCC(=O)Nc1ccc2c(c1)OC[C@@H](C)N(Cc1ccc(F)cc1)C[C@@H](C)[C@H](OC)CN(C)C2=O | -87* | 3
C[C@H]1CN([C@@H](C)CO)C(=O)Cc2cc(NC(=O)Cn3cnnn3)ccc2O[C@H]1CN(C)C | 16 | 0
C[C@@H]1CN([C@H](C)CO)C(=O)c2c(c3ccccc3n2C)-c2ccccc2CO[C@@H]1CN(C)Cc1cccc(O)c1 | -88* | -6
CN(C)C(=O)c1cccc(-c2ccc(C3[C@H]4CNC[C@@H]3N4S(=O)(=O)Cc3ccccc3)cc2)c1 (stereo partly specified) | -21 | -7
O=C(Cc1ccccc1)N1CC(=O)N2[C@H](CO)[C@@H](c3ccc(C#CCc4ccccc4)cc3)[C@H]2C1 | -43 | 38
C[C@H](CO)N1C[C@H](C)[C@@H](CN(C)C(=O)N[C@H](C)c2ccccc2)OCc2ccccc2-c2c(n(C)c3ccccc23)C1=O | -82* | 12
COc1ccc2c3c(n(C)c2c1)[C@@H](CO)N(C(=O)Nc1ccc(F)cc1)CC31CCN(C(=O)c2ccccc2F)CC1 | -85* | -13
SMILES | Pf Dd2 growth | C diff growth
C[C@@H]1CCCCO[C@H](CN(C)Cc2ccc(C(F)(F)F)cc2)[C@@H](C)CN([C@@H](C)CO)C(=O)c2cc(NS(=O)(=O)c3cccs3)ccc2O1 | -30 | -3
O=C(C[C@@H]1C[C@@H]2c3cc(NC(=O)Nc4ccc(C(F)(F)F)cc4)ccc3O[C@@H]2[C@H](CO)O1)NCC1CC1 | -32 | 6
C[C@@H]1CN([C@@H](C)CO)C(=O)Cc2cc(NC(=O)CCN3CCOCC3)ccc2O[C@H]1CN(C)Cc1ccc(C(F)(F)F)cc1 | -19 | 1
CC(=O)N(C)C[C@@H]1Oc2cc(C#CCC(C)C)ccc2S(=O)(=O)N([C@@H](C)CO)C[C@@H]1C | -9 | 5
C[C@@H]1CN([C@H](C)CO)C(=O)c2c(c3ccccc3n2C)-c2ccccc2CO[C@@H]1CN(C)Cc1ccc2c(c1)OCO2 | -59 | 30
Cc1noc(C)c1NC(=O)N(C)C[C@H]1Oc2ccc(NC(=O)Nc3ccc(F)cc3)cc2CC(=O)N([C@@H](C)CO)C[C@@H]1C | 26 | -2
COc1ccc(CN(C)C[C@H]2Oc3ccc(NC(=O)Cc4ccccc4)cc3C(=O)N([C@H](C)CO)C[C@@H]2C)cc1 | -5 | -2
Cc1cccc(S(=O)(=O)N(C)C[C@@H]2OCc3ccccc3-c3c(n(C)c4ccccc34)C(=O)N([C@@H](C)CO)C[C@H]2C)c1 | -82* | .
Cc1ccc(S(=O)(=O)Nc2cccc3c2O[C@H](CN(C)C(=O)Nc2ccccc2)[C@@H](C)CN([C@H](C)CO)C3=O)cc1 | 14 | -2
O=C(Cc1ccccc1)N1CC2(C1)[C@@H](c1ccccc1)[C@H](CO)N2S(=O)(=O)Cc1ccccc1 | -11 | 4
CCCC#Cc1ccc2c(c1)O[C@H](CN(C)C(=O)Nc1ccccc1F)[C@H](C)CN([C@@H](C)CO)S2(=O)=O | 7 | 7
C[C@H]1CCCCO[C@@H](CN(C)S(=O)(=O)c2ccccc2)[C@@H](C)CN([C@@H](C)CO)C(=O)c2cc(NS(=O)(=O)c3ccc(F)cc3)ccc2O1 | -84* | -16
COc1ccc(S(=O)(=O)N(C)C[C@H]2OCCCC[C@@H](C)Oc3ccc(NC(=O)Nc4ccc(F)cc4)cc3C(=O)N([C@@H](C)CO)C[C@H]2C)cc1 | -76 | 3
C[C@H]1CCCCO[C@@H](CN(C)Cc2ccc(C(F)(F)F)cc2)[C@@H](C)CN([C@@H](C)CO)C(=O)c2cc(NC(=O)NC3CCCCC3)ccc2O1 | -25 | 4
O=C(C[C@@H]1C=C[C@H](NC(=O)c2ccc3c(c2)OCO3)[C@@H](CO)O1)NCc1ccc(F)cc1 | -6 | -1
C[C@@H]1CN([C@@H](C)CO)C(=O)c2cc(NC(=O)Nc3ccc(F)cc3)ccc2O[C@@H](C)CCCCO[C@@H]1CN(C)C(=O)Nc1ccc2c(c1)OCO2 | -89* | 3
C[C@@H]1CN([C@@H](C)CO)C(=O)c2c(c3ccccc3n2C)-c2ccccc2CO[C@H]1CN(C)S(=O)(=O)c1cccc(F)c1 | -67 | 8
C[C@H]1CN([C@@H](C)CO)C(=O)c2cc(-c3ccncc3)cnc2O[C@@H]1CN(C)C | 20 | -1
CCC(=O)N1CC2(CCN(C(=O)Nc3ccc(F)cc3)CC2)c2c([nH]c3cc(OC)ccc23)[C@@H]1CO | -59 | -4
